Our source for the outcome and AC50 values is PubChem BioAssay (EPA / NIEHS).

As usually defined, the AC50 is the concentration giving half of the maximal activity seen.

Test [1] is described as follows: BSK_BT_Bcell_Proliferation: Viability Assessment in the BioMAP Diversity Plus: BT Assay for B cell Proliferation (AID 2284227). Conditions: primary human B cells with PBMC. In outline:
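Human B cells co-cultured with PBMC were dosed with test chemicals and relative cell number was quantified by SRB staining at 72 h. Cells were fixed in 10% TCA, stained with 0.1% SRB and read at 560 nm. Activity was fitted in the positive direction against DMSO.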

Read-out in test [2]: Interleukin 6 (IL6), IL6 (gene 3569)
Briefly: BSK_BT_xIL6: BioMAP Diversity Plus: BT Assay for Interleukin 6 (IL6) Biomarker Activity (AID 2284228). Particulars: primary human B cells with PBMC. Summed up: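 IL-6 secretion measured (Luminex xMAP) in human primary B cell + PBMC co-culture at 24 h of chemical exposure; DMSO served as negative control and activity baseline, with curves fitted for increase.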

Read-out in test [3]: Interleukin 17A (IL17A), IL17A (gene 3605)
Kind of test: BSK_BT_xIL17A: BioMAP Diversity Plus: BT Assay for Interleukin 17A (IL17A) Biomarker Activity (AID 2284229). Particulars: primary human B cells with PBMC. In outline:
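Human primary B cells plus PBMC, treated 24 h with chemicals; supernatant IL-17A quantified on Luminex xMAP beads. Gain of signal over DMSO control scored as activity.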

Read-out in test [4]: Vascular cell adhesion molecule 1 (VCAM1), VCAM1 (gene 7412)
Briefly: BSK_MyoF_VCAM1: BioMAP Diversity Plus: MyoF Assay for Vascular cell adhesion molecule 1 (VCAM1) Biomarker Activity (AID 2284231). Particulars: primary human lung fibroblasts. In outline: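 VCAM-1 levels, lung fibroblasts, ELISA, 24 h exposure, increase scored relative to DMSO.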

Read-out in test [5]: Collagen I, COL1A1 (gene 1277)
Kind of test: BSK_MyoF_CollagenI: BioMAP Diversity Plus: MyoF Assay for Collagen I Biomarker Activity (AID 2284238). Particulars: primary human lung fibroblasts. In outline:
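Measured by ELISA: Collagen I from human lung fibroblasts 24 h after compound addition, analysed for signal gain with DMSO as baseline; overt toxicity read from SRB staining of parallel cultures at the same time.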

Read-out in test [6]: Interleukin 17F (IL17F), IL17F (gene 112744)
Briefly: BSK_BT_xIL17F: BioMAP Diversity Plus: BT Assay for Interleukin 17F (IL17F) Biomarker Activity (AID 2284243). Conditions: primary human B cells with PBMC. Summed up: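 Luminex readout of IL-17F secretion, 24 h; cells: human B cells with PBMC; positive-direction analysis, DMSO control.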

Read-out in test [7]: Interleukin 2 (IL2), IL2 (gene 3558)
Kind of test: BSK_BT_xIL2: BioMAP Diversity Plus: BT Assay for Interleukin 2 (IL2) Biomarker Activity (AID 2284245). Particulars: primary human B cells with PBMC. In outline:
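Co-cultures of primary human B cells and PBMC are treated with chemical and sampled at 24 h. IL-2 secretion is quantified by Luminex xMAP, with DMSO-treated wells as baseline.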

Read-out in test [8]: Basic fibroblast growth factor (bFGF), FGF2 (gene 2247)
Briefly: BSK_MyoF_bFGF: BioMAP Diversity Plus: MyoF Assay for Basic fibroblast growth factor (bFGF) Biomarker Activity (AID 2284246). Particulars: primary human lung fibroblasts. Summed up: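 Fibroblasts from human lung, 24 h dosing. bFGF by ELISA; gain of signal over DMSO.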

Read-out in test [9]: Collagen IV, COL4A1 (gene 1282)
Kind of test: BSK_MyoF_CollagenIV: BioMAP Diversity Plus: MyoF Assay for Collagen IV Biomarker Activity (AID 2284247). Conditions: primary human lung fibroblasts. In outline:
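Lung fibroblasts (human primary) treated with chemicals were assayed after 24 h for Collagen IV using an ELISA, with DMSO serving as negative control and baseline for a positive-direction fit.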

Read-out in test [10]: Plasminogen activator inhibitor-1 (PAI1), SERPINE1 (gene 5054)
Kind of test: BSK_MyoF_PAI1: BioMAP Diversity Plus: MyoF Assay for Plasminogen activator inhibitor-1 (PAI1) Biomarker Activity (AID 2284256).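 On outcome: PAI-1 protein level measured by ELISA in fibroblast cultures; PAI-1 read 24 h after compound addition.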 Particulars: primary human lung fibroblasts. Summed up:
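In this multiplexed primary-cell system, fibroblasts from human lung received compound for 24 h before ELISA detection of PAI-1; overt toxicity was checked by SRB (0.1%, TCA-fixed, 560 nm) in parallel wells.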

Read-out in test [11]: Interleukin-8 (IL8), CXCL8 (gene 3576)
Briefly: BSK_MyoF_IL8: BioMAP Diversity Plus: MyoF Assay for Interleukin-8 (IL8) Biomarker Activity (AID 2284261). Particulars: primary human lung fibroblasts. In outline: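 DMSO-normalised, upward-fitted IL-8 ELISA signal; human lung fibroblasts, 24 h chemical treatment.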

Read-out in test [12]: Decorin, DCN (gene 1634)
Briefly: BSK_MyoF_Decorin: BioMAP Diversity Plus: MyoF Assay for Decorin Biomarker Activity (AID 2284265). Conditions: primary human lung fibroblasts. Summed up: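 In this multiplexed fibroblast system, secreted or surface decorin is detected by ELISA one day after dosing, with increases scored against the DMSO vehicle.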

Test [13] in a line: BSK_MyoF_SRB: Viability Assessment in the BioMAP Diversity Plus: MyoF Assay (AID 2284267).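 Further: total protein by SRB absorbance in parallel cultures as cytotoxicity measure; cells assessed 24 h after compound addition.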 Particulars: primary human lung fibroblasts. Summed up:
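In this viability endpoint, fibroblasts from human lung are treated for 24 h, TCA-fixed, SRB-stained (0.1%) and read at 560 nm. Gain of signal relative to DMSO defines activity.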

Test [14] can be described thus: CCTE_Mundy_HCI_Cortical_NOG_BPCount: CCTE's Neurite Outgrowth Assay in rat cortical cells for Branch Point Count, Mundy Lab (AID 2284237). Summed up:
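Measured 50.33 h after dosing, this morphology endpoint uses rat primary cortical cultures labelled for betaIII-tubulin. Branch points are quantified by high-content imaging, with DMSO as negative control and baseline.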

A short description of test [15]: CCTE_Mundy_HCI_hNP1_Casp3_7: CCTE's Caspase-Glo 3/7 Assay in human neuroprogenitor cells for Apoptosis, Mundy Lab (AID 2284240). Summed up: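 Neuroepithelial-lineage stem cells from WA09 embryonic cells were treated with chemicals after 40–44 h of culture. Twenty-four hours later, caspase-3/7 activation was detected luminescently after a 30 min room-temperature reagent step, with DMSO as baseline.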

Molecules are shown by their SMILES. Active and inactive are the calls of the source. How the source made its calls: active means hit-call score of the fitted dose curve at least 0.9, where 1 is the maximum; inactive means score below 0.9.

As to `O=P(c1ccccc1)(c1ccccc1)c1ccccc1`, the result in test [1], in test [2], in test [3], in test [4], in test [5] and in [6] was inactive. Moreover, the outcome in [7], in test [8], in test [9], in [10], in test [11] and in test [12] was inactive. Also, in test [13], the outcome was inactive.
On to `C=C(C)C(=O)O[C@H]1C[C@@H]2CC[C@@]1(C)C2(C)C`, for which the result in test [1], in [2], in test [3], in [6], in test [7] and in [11] was inactive. For the same molecule, the AC50 in test [4] is 33.6 µM (active); in test [5] it was 29.2 µM (active); in [8], 31.3 µM (active); in test [9], 25 µM (active); in [10], 29.5 µM (active); in [12], 31.7 µM (active). For the same molecule, the half-maximal activity concentration (AC50) in test [13] is 34.8 µM (active).
Turning to `COC(=O)c1ccc(C)cc1`, the result in test [1], in test [2], in test [3], in [4], in [5] and in [6] was inactive. Moreover, the result in test [7], in test [8], in [9], in test [10], in test [11] and in test [12] was inactive. Besides, the outcome in test [13] was inactive.
Turning to `CC(C)(COC(=O)c1ccccc1)COC(=O)c1ccccc1`, the result in test [1], in test [2], in test [3], in test [4], in [5] and in test [6] was inactive. For the same molecule, the outcome in [7], in [8], in test [9], in test [10], in [11] and in [12] was inactive. In addition, the result in test [13] was inactive.
As for `c1ccc2sc(SN(C3CCCCC3)C3CCCCC3)nc2c1`, the result in [1], in test [2], in test [3], in test [4], in test [5] and in test [6] was inactive. In addition, the outcome in test [7], in test [8], in test [9], in [10], in test [11] and in [12] was inactive. Also, in test [13], the outcome was inactive.
Regarding `CC(=O)O[C@]1(C(C)=O)CC[C@H]2[C@@H]3C[C@H](C)C4=CC(=O)CC[C@]4(C)[C@H]3CC[C@@]21C`, the outcome in test [1], in test [2], in test [3], in test [4], in test [5] and in test [7] was inactive. Besides, the result in test [8], in [9], in [10], in test [11], in test [12] and in test [13] was inactive. In addition, the AC50 in [6] was 10 µM (active).
Regarding `C=C[Si](OCC)(OCC)OCC`, the result in [1], in test [2], in test [3], in test [4], in [5] and in test [6] was inactive. Further, the result in test [7], in test [8], in test [9], in test [10], in [11] and in test [12] was inactive. Further, the outcome in test [13] was inactive.
On to `O=C=NC1CCC(CC2CCC(N=C=O)CC2)CC1` (stereo not given), for which, in test [1], the AC50 is 31.2 µM (active). In addition, the outcome in [2], in [3], in test [4], in [5], in test [6] and in test [7] was inactive. In addition, the result in [8], in test [9], in test [10], in [11], in [12] and in [13] was inactive.
For the molecule `BrC1CCC(Br)C(Br)CCC(Br)C(Br)CCC1Br` (stereo not given), the AC50 in [1] is 28.4 µM (active); in test [3], 17.4 µM (active); in test [6] it was 25 µM (active); in test [7], 25.2 µM (active). For the same molecule, the outcome in test [2], in [4], in [5], in [8], in [9] and in [10] was inactive. The outcome in test [11], in [12] and in test [13] was inactive.
As for `O=[N+]([O-])c1cc(C(F)(F)F)ccc1Cl`, the result in test [1], in test [2], in test [3], in [4], in test [5] and in [6] was inactive. The outcome in test [7], in test [8], in [9], in [11], in test [12] and in test [13] was inactive. Also, the AC50 in [10] is 0.11 µM (active).
`N#Cc1ccc(CC(=NNC(=O)Nc2ccc(OC(F)(F)F)cc2)c2cccc(C(F)(F)F)c2)cc1`: the result in [1], in test [2], in test [3], in test [4], in test [14] and in [5] was inactive. Besides, the call in test [15], in test [6], in test [7], in test [8], in [9] and in [10] was inactive. Moreover, the result in test [11], in [12] and in test [13] was inactive.
On to `CCn1c2ccccc2c2cc(N)ccc21`, for which the AC50 in test [1] was 13.1 µM (active); in test [2], 11.6 µM (active). Further, the outcome in [3], in test [4], in [5], in [6], in test [7] and in [8] was inactive. Further, the outcome in test [9], in [10], in test [11], in test [12] and in test [13] was inactive.
In the case of `CN(C)C(=N)N=C(N)N`, the molecule was called inactive in test [14] and in [15].
